FLuc counter: firefly luciferase modulation, counter-screen for miR-21 project; purified FLuc, Km substrates, luminescence inhibition; 6.9% of 360,000 active; Potency, µM (doses to about 57.5 µM), for the others: top-dose activity change, negative = inhibition, actives largely listed as inhibitors; P08659; AID 588342;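 note: plate controls were vehicle for no effect and reference inhibitor for full effect; nearly all actives have a fitted effect of over 55% in size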
Target sequence (P08659 whole entry, looked up): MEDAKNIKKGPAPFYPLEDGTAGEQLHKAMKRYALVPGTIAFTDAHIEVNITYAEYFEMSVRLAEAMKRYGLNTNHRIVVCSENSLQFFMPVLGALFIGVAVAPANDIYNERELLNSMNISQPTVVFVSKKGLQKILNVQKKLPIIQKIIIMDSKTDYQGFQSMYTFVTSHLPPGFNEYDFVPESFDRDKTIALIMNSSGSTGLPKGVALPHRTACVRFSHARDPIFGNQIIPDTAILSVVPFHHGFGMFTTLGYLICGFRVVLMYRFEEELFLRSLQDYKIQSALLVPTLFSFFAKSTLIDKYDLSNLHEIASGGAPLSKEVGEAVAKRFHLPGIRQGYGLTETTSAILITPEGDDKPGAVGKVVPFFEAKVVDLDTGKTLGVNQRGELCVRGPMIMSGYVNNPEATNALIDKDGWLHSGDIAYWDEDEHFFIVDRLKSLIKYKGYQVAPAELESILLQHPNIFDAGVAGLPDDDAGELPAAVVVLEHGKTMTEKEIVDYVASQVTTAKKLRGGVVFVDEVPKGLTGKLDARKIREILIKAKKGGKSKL
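Purified P. pyralis luciferase, 10 nM final, with Km-level 10 uM D-luciferin and 10 uM ATP in 50 mM Tris acetate pH 7.5, 10 mM Mg acetate, 0.01% Tween-20, 0.05% BSA; 6-point qHTS titration about 60 µM downward; luminescence read.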
ELG1 DNA repair: blocks ELG1-dependent DNA repair in HEK293T cells | HEK293T ELG1-luciferase reporter, luminescence, 16 h; DNA damage induced by 5-fluorouridine | Potency, µM (doses to about 46.1 µM), inactives show at the highest dose activity change, negative = inhibition, hits mostly inhibitors | 2.3% of 330,000 active; note: % is set by controls: 0 for no effect and ±100 for the full control effect; nearly all actives have a fitted effect of over 55% in size
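Quantitative HTS, concentration-response format. 2,000 cells/well co-treated with 5-fluorouridine and compound, 16 hr in 5% CO2 at 37 °C; ONE-Glo luminescence read after 30 min.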
NPC1 promoter act: activators of NPC1 promoter; Huh7 NPC1 promoter luciferase reporter, 24 h; AID 485313; Potency, µM (highest dose often 9.22 µM), inactives show top-dose activation, actives largely listed as activators; 2.4% of 320,000 active; note: % of control where 0% means no effect; nearly all actives have a fitted effect of over 60% in size
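Huh7 cells stably carrying NPC1 promoter–luciferase, plated in Opti-MEM with 10% FBS for 2 h, were exposed to compound in DMSO for 24 h at 37 °C; luciferase reagent was added for 10 min and luminescence read.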
ELG1 genotoxic: inducers of genotoxicity in HEK293T ELG1-luciferase cells | HEK293T ELG1-luciferase reporter, luminescence, 16 h | Potency, µM (series often up to 46 µM), inactives show at the highest dose activity change, positive = activation, most hits filed as activators | 1.3% of 330,000 active | AID 504466; note: % of control where 0% means no effect; nearly all actives have a fitted effect of over 60% in size
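Luminescence read-out: rising ELG1-luciferase signal, reflecting elevated ELG1 protein under genetic stress, flags genotoxic compounds. Cells were treated for 16 hr at 37 °C before ONE-Glo detection.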
SMN2 splice enh: enhancers of SMN2 splice variant expression | AID 1458 | 2.8% of 210,000 active | Potency, µM (doses to about 46.1 µM), inactives show top-dose activity change, positive = activation, usual class: activators | HEK293 SMN2-luciferase splicing reporter, luminescence, 30-36 h; note: % of control where 0% means no effect; nearly all actives have a fitted effect of over 55% in size
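HEK293 cells carry an SMN2 […]–luciferase reporter in which exon 7 inclusion puts luciferase in frame. Cells were plated 10-12 h before compound addition, then incubated 30-36 h at 37C. ONE-Glo luminescence was read; sodium butyrate at 4.5 mM final served as control.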
Rab9 prom act: Rab9 promoter activation. Huh7 Rab9 promoter-luciferase reporter, luminescence, 24 h. Potency, µM (highest dose often 9.22 µM), without a hit: at the top dose activation, negative = inhibition, hits mostly activators. 2.8% of 320,000 active; note: % of control where 0% means no effect; nearly all actives have a fitted effect of over 60% in size
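Luciferase signal after 10 min detection reagent at ambient indicates Rab9 promoter upregulation; stably transfected Huh7 cells were treated 24 h with compound in DMSO at 37 °C, 5% CO2.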
* marks the source's active call; other numbers are inactive results; ? = inconclusive; . = not tested or not shown; [ ] = another dose, or the depositor's remark. Most compounds without a hit are left out; they make up all but 9.2% or so of the library. Calls come from the whole dose curve; as a rule, active = well fitted curve in the direction sought with a large enough effect; inconclusive = small, poorly fitted or top-dose-only effect, or another doubt; inactive = no such curve, though single readings can be large; an effect the other way counts as inactive or inconclusive. Potency is the fitted concentration of half-maximal effect.

SMILES	FLuc counter	ELG1 DNA repair	NPC1 promoter act	ELG1 genotoxic	SMN2 splice enh	Rab9 prom act
Cc1ccc2nc(NC(=O)CN3C(=O)NC4(CCCC4)C3=O)sc2c1	9.5µM*	?	-6%	0%	.	-3%
COCC(C)(C)COS(N)(=O)=O	0%	7%	-6%	-1%	.	2%
Cc1ccccc1SCC(=O)NNC(=O)c1ccccc1O	24µM*	-1%	4%	?	.	20%
C=CC[C@H](CC(=O)N(CCO)Cc1ccccc1)C(=O)N[C@@H](COC(=O)[C@@H](CC=C)Cc1ccc(F)cc1)Cc1c[nH]c2ccccc12	.	21µM*	.	-10%	.	.
CCCCOC(=O)Nc1ccc(C)c(Cl)c1	6.7µM*	?	3.5µM*	?	?	2.8µM*
Cc1cc(C)c2c(N)c(C(=O)NN)sc2n1	-15%	?	1%	8%	.	-3%
COc1cc2c(cc1OC)C(c1ccc(-c3ccccc3Cl)o1)=NCC2	2.1µM*	?	17%	11%	-38%	-2%
O=C(Cc1ccc(Cl)cc1)c1ccc(O)cc1	15µM*	?	3.5µM*	?	.	3.5µM*
O=C(Nc1nnc(C2CCCO2)s1)c1cccs1 (configuration not stated)	?	?	29%	?	13µM*	15%
CCC1CN(S(=O)(=O)c2ccc3c(c2)NC(=O)CC(=O)N3)c2cc(Cl)ccc2O1 (configuration not stated)	1%	-16%	-7%	-8%	.	-7%
COc1ccc(-c2nnc(-c3ccc(N(C)C)cc3)o2)cc1	2.1µM*	.	.	.	25%	.
COCCNc1nc2c(c(=O)n(C)c(=O)n2C)n1Cc1cccc(C)c1	-2%	21µM*	0%	-10%	-52%	-19%
CCOC(=O)C(=CNc1ccc(-c2ccco2)c(Cl)c1)C(=O)OCC	-20%	?	1%	-9%	.	0%
Cc1cc(S(=O)(=O)N2CCCC2)ccc1OCC(=O)Nc1ccccc1	0%	7%	0%	4%	.	-1%
CCOC(=O)C1=CN(Cc2cccc(F)c2)S(=O)(=O)N(C)C1c1ccc(F)c(Cl)c1 (configuration not stated)	.	?	.	-3%	.	.
C=CCNC(=O)/C(C#N)=C/c1c(N(Cc2ccccc2)Cc2ccccc2)nc2ccccn2c1=O	1%	13µM*	-4%	-4%	-32%	-8%
CN1CCN(Cc2nc(N)nc(Nc3ccc4c(c3)OCCO4)n2)CC1	?	?	3.5µM*	?	28%	4µM*
CCOc1ccc(NC(=O)c2ccc(NC(=S)NC3CCCCC3)cc2)cc1	?	?	12%	21%	20%	1%
O=C(NCCCNC(=O)c1ccco1)c1ccc(F)cc1	-2%	0%	0%	4%	.	0%
C/C(=N\O)c1ccc2c3c([nH]c2c1)CCCC3	11µM*	?	?	?	?	?
CCOC(=O)c1sc(=NC(=O)c2ccccc2Br)n(C)c1C	2.1µM*	?	?	?	.	?
COc1ccc(S(=O)(=O)N2CCN(CC(=O)NC(Cc3ccccc3)C(C)=O)CC2)cc1 (configuration not stated)	.	-1%	.	0%	.	.
CC1(C)CC(=O)c2c(O)cc(OCc3ccc([N+](=O)[O-])cc3)cc2O1	4.8µM*	?	2.5µM*	?	16%	3.5µM*
CCCCN(CC)C(=O)Cn1c(=O)n(-c2ccc(OCC)cc2)c(=O)c2c3c(sc21)CCC3	-9%	.	.	.	-8%	.
COc1ccc(-c2cc(-c3nnc(COC(=O)c4ccncc4)o3)c3ccccc3n2)cc1OC	?	18µM*	0%	-17%	-5%	-1%
SMILES	FLuc counter	ELG1 DNA repair	NPC1 promoter act	ELG1 genotoxic	SMN2 splice enh	Rab9 prom act
COc1ccc(/C=N/n2c(SC)nnc2-c2ccccc2)cc1C	-2%	.	.	.	-13%	.
CCOC(=O)c1cc2cc3ccccc3cc2[nH]1	?	?	2.2µM*	?	3.2µM*	2.5µM*
Brc1ccc(CSc2nnc(-c3ccco3)o2)cc1	?	?	-1%	18%	13µM*	8%
O=C(Nc1sc2c(c1C(=O)O)CCCCC2)c1ccco1	4.3µM*	?	2.8µM*	?	11µM*	?
CC(C)c1ccccc1OCC(=O)Nc1nnc(C2CC2)s1	0%	27%	4%	-6%	.	3%
COc1cc(C(=O)Nc2ccc(O)cc2C(=O)O)ccc1OC(C)=O	12µM*	3%	2%	2%	.	-5%
O=Cc1ccc(N2Cc3ccccc3C2)cc1	12µM*	?	-3%	?	.	11%
Cc1c(NC(=O)COC(=O)c2cc(-c3ccc(-c4ccccc4)cc3)nc3ccccc23)c(=O)n(-c2ccccc2)n1C	0.85µM*	?	0.63µM*	?	0.63µM*	2.5µM*
O=C(C[C@H]1C/C=C\C[C@@H](Cc2ccc(F)cc2)C(=O)O[C@@H](c2ccccc2)CNC1=O)NCCO	.	-26%	.	-5%	.	.
CCN(CC)C(=O)c1c(-c2ccccc2)oc2ccc(O)cc12	-2%	-10%	-2%	0%	.	1%
CC(=O)N1c2ccc(S(=O)(=O)NC(CC(=O)O)c3ccc(Br)cc3)cc2CC1C (configuration not stated)	3%	-2%	0%	3%	.	1%
CCOc1ccc2nc3sc(C(=O)N4CCOCC4)c(N)c3cc2c1	1.5µM*	10%	0.56µM*	2%	1.3µM*	0.56µM*
Cc1ccc(C)c(N(CC(=O)NC2CCCC2)C(=O)c2cc3cc4cc(C)ccc4nc3s2)c1	1%	1%	-3%	-6%	2%	-3%
CN(C(=O)CNc1ccccc1Cl)C1CCS(=O)(=O)C1 (configuration not stated)	.	19%	.	1%	.	.
COc1ccc(C2=NN3C(C2)c2ccccc2OC3c2cccs2)cc1 (configuration not stated)	?	?	15%	?	.	23%
Cc1ccc(C)c(N2CCN(C(=O)c3ccc4c(c3)N(Cc3ccc(F)cc3)C(=O)c3ccccc3S4=O)CC2)c1 (configuration not stated)	5%	.	.	.	22%	.
Cc1nc2c(-c3ccccc3)c[nH]n2c(=O)c1Cc1ccccc1	27µM*	?	8%	1%	-60%	?
COc1ccc(OC)c(CCNC(=O)CC2(CC3=NS(=O)(=O)c4ccccc4N3)CCCC2)c1	-3%	?	-2%	-5%	.	1%
COc1ccccc1NC(=O)COC(=O)C1C2CC3OC(=O)C1C3C2 (configuration not stated)	15µM*	16%	0%	-3%	.	5%
CCC(CC)C(=O)Nc1cc(Cl)ccc1C	4%	-1%	0%	-3%	0%	-2%
Cc1ccc(Cl)cc1N1CCN(C(=O)c2cn(C)c3ccc(S(=O)(=O)N4CCCCC4)cc3c2=O)CC1	-8%	.	.	.	-1%	.
O=C(CCc1nc2ccccc2c(=O)[nH]1)Nc1nnc(SCc2ccc(Cl)cc2)s1	1%	0%	-3%	6%	.	-4%

Assay outcomes (PubChem)
